From PubChem
V-ATPase pHluor: regulators of yeast V-ATPase proton transport. S. cerevisiae, pHLuorin cytosolic pH fluorescence. 0.37% of 350,000 active. response, % at 10 µM. AID 504577; in the data active = response mostly above about 7.3%, no sharp cut-off; inactive = mostly below about 5.4%; also: actives read high
TIM10 inh: TIM10 yeast growth inhibition; S. cerevisiae TIM10 strain growth, BacTiter-Glo luminescence, 24 h; inhibition, % at 10 µM; 1.4% of 330,000 active; AID 463195;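 active = inhibition of 40% or more at the single tested concentration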;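 also: wild-type TIM10 isogenic control strain grown at permissive 25 °C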
NLRP3 yeast inh: inhibitors of NALP3 inflammasome in yeast. inhibition, % at 10 µM. Yeast reconstituted NLRP3/ASC/caspase-1, beta-gal luminescence, 24 h. AID 2825. 0.39% of 330,000 active;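 active = inhibition of 50% or more; inactive = inhibition below 50%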;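 also: plate controls were induced DMSO wells for no effect and uninduced yeast grown without galactose for full effect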
tim23-1 inh: tim23-1 yeast growth inhibition | 1.3% of 330,000 active | S. cerevisiae tim23-1 growth, BacTiter-Glo luminescence, 24 h | inhibition, % at 20 µM;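 active = growth inhibition of the mutant yeast at or above 50%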;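 also: temperature-sensitive mutant grown at 25 °C; plate controls were DMSO-treated mutant yeast for no effect and medium wells lacking yeast for full effect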
tim10-1 inh: growth inhibitors of tim10-1 mutant yeast | S. cerevisiae tim10-1 ts strain growth, BacTiter-Glo, 24 h | 2.2% of 330,000 active | inhibition, % at 20 µM;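 active = inhibition of at least 40%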;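 also: mutant grown at 25 °C; 0% = DMSO wells with yeast and 100% = wells holding no yeast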
NALP1 yeast inh: blocks the NALP1 inflammasome reconstituted in yeast; AID 2071; S. cerevisiae NALP1/ASC/caspase-1 growth, X-gal OD620, 72 h; 0.61% of 280,000 active; inhibition, % at 10 µM; in the data active = inhibition mostly above about 24%, no sharp cut-off; inactive = mostly below about 32%
tim23-1 confirm: confirmation of tim23-1 mutant yeast growth inhibitors | shares compounds with tim23-1 inh | S. cerevisiae tim23-1 growth, BacTiter-Glo luminescence, 24 h | inhibition, % at 20 µM | 83% of 4,400 active | AID 463218;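 active = inhibition above about 39% in either of two replicate wells at 20 µM, limit read from the data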;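 also: temperature-sensitive tim23-1 mutant grown at 25 °C; 0% = DMSO wells with yeast and 100% = medium wells without yeast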
* marks the source's active call; other numbers are inactive results; · = no result given. Most compounds without a hit are left out; they make up all but 4.2% or so of the library.

SMILES | V-ATPase pHluor | TIM10 inh | NLRP3 yeast inh | tim23-1 inh | tim10-1 inh | NALP1 yeast inh | tim23-1 confirm
Cc1ccc(C(=O)N/N=C/c2nc3ccccc3n2C)cc1 | -2 | 6 | 14 | 54* | 28 | 23 | 39*
CC1CCCCN1C(=O)Nc1cccc(Cl)c1 (configuration not stated) | 3 | 17 | 4 | 51* | 16 | 2 | 48*
Cc1cc2c3c(c1)C(C)CC(C)(C)N3C(=O)C2=O (configuration not stated) | 0 | 22 | 8 | 53* | 33 | 16 | 55*
CCOC(=O)c1c(C)oc2c1c(C(c1cccnc1)N1CCCCC1)c(O)c1ccccc12 (configuration not stated) | 2 | 18 | 11 | 50* | 26 | 10 | 45*
O=C(NC1CCN(C(=O)C2CCCCC2)CC1)c1ccccc1 | 2 | 15 | 3 | -13 | -5 | 2 | ·
CC(=O)c1ccc(N2CCN(C(=O)c3ccc(Br)cc3)CC2)c(F)c1 | 1 | 2 | 39 | 57* | 33 | -25 | 34
COc1ccc(C(=O)N2CCN=C2c2ccccc2)cc1OC | -1 | -5 | 8 | -2 | -5 | 16 | ·
Cc1ccc(Nc2nc(-c3cccnc3)nc3ccccc23)cc1 | 4 | -13 | 35 | 56* | 26 | 17 | 56*
CC(CC(=O)NCc1ccco1)S(=O)(=O)c1ccc2c(c1)CCN2C(=O)C1CC1 (configuration not stated) | 0 | 8 | -5 | 8 | 20 | 5 | ·
CCn1c(/C=N/c2nc3ccccc3n2C)nc2ccccc21 | -5 | 18 | -8 | 56* | 31 | -14 | 42*
CCc1cccc(CC)c1NC(=S)NCC(c1cccnc1)N(C)C (configuration not stated) | 4 | -2 | 12 | 15 | 2 | 5 | ·
CC(C)(C)C(=O)C(Cl)C(=O)Nc1ccccc1 (configuration not stated) | 2 | -58 | -27 | 70* | 36 | · | -11
Nc1cc([N+](=O)[O-])cc2oc(-c3ccccc3)cc12 | -3 | 7 | 43 | 54* | 27 | 7 | 45*
CCOc1ccc(C(=O)COC(=O)Cn2[nH]c(=O)c3ccccc3c2=O)cc1 | 1 | · | · | · | · | · | ·
CCc1ccc(-c2nc(CS(=O)CC(=O)NCc3ccccc3)c(C)o2)cc1 (configuration not stated) | -5 | 7 | -6 | 30 | 32 | 14 | ·
CCCN1CCN(S(=O)(=O)c2ccc3c(c2)NC(=O)C(C)S3)CC1 (configuration not stated) | 5 | 1 | 10 | -4 | -11 | 14 | ·
Cc1nn(-c2ccc(Cl)c(Cl)c2Cl)c(=O)c2ccccc12 | -8 | 8 | 40 | 54* | 40 | 3 | 46*
COCCNc1c2c(nc3c(-c4ccccc4)c(C)nn13)CCCC2 | 1 | 23 | 6 | 50* | 32 | -8 | 38
O=C(Nc1nc2ccc(S(=O)(=O)N3CCCCC3)cc2s1)C1CCCO1 (configuration not stated) | -2 | 33 | 14 | 53* | 40 | 7 | 47*
Cc1ccnc(Nc2nc(-c3ccc(O)cc3O)cs2)c1 | -2 | -6 | 23 | 86* | -8 | -22 | 77*
O=C1C(NS(=O)(=O)c2cccs2)=C(N2CCN(Cc3ccccc3)CC2)C(=O)c2ccccc21 | 5 | 22 | 18 | 53* | 24 | · | 32
COc1ccc(-c2oc3ccccc3c2C#CC(C)(C)O)cc1 | 6 | 34 | 17 | 52* | 19 | · | 38*
CCOC(=O)C1=C(CC)OC(N)=C(C#N)C1c1cc(OC)ccc1OC (configuration not stated) | -1 | 23 | 3 | 21 | 25 | 7 | ·
CCC1CCc2sc(C(=O)N(C)CC(=O)Nc3cccc(OC)c3)cc2C1 (configuration not stated) | 3 | 12 | 27 | 51* | 19 | · | 41*
O=C(COc1ccc(Br)cc1)NCc1ccccn1 | -5 | -3 | 24 | 21 | 2 | 6 | ·
COc1cccc2sc3ccc(C#Cc4ccc(N)cc4)cc3c(=O)c12 | 2 | 26 | -27 | 26 | 35 | 16 | ·
COc1ccc(S(=O)(=O)N2CCOC23CCN(S(=O)(=O)c2ccc(Cl)cc2)CC3)cc1 | 0 | 33 | -1 | 52* | 36 | · | 42*
COc1ccc(C(CNC(=O)c2ccc(OCc3csc(C)n3)cc2)N2CCCC2)cc1 (configuration not stated) | 4 | · | · | · | · | · | ·
Clc1ccc(-c2nnc3sc(-c4ccc(Br)o4)nn23)c(Cl)c1 | 4 | 1 | 19 | -5 | -3 | -11 | ·
